The source of these data is the OligoGym collection.
Also: reference of the scale not given here.

The first assay deals with KRT75. The assay is described as follows: pooled miR-30 sensor sort-seq; sequence = guide strand. As to conditions: shRNA.
Sequence TTCCACAACATCCTGCATGTTC showed a sensor-assay potency score (higher = more potent) of 0.126. The same measure, in the same setting: the result for TTGACTCCAAACCTGTTGCTGG reads -0.175; that for TTCACATGTGTAACAGACGGGT, -0.549. On to TTCATCTTCGTACCTGACTTTG, for which the sensor-assay potency score (higher = more potent) was -1.

Consider TCAACCTGCACTCCTCGCCTTC, for which the sensor-assay potency score (higher = more potent) was -1.25. For TTGCAAGCTGGAACACTGCTTC, the sensor-assay potency score (higher = more potent) turned out to be 0.132.

A further assay concerns the target KRT79. Described as above. The settings on record: shRNA.
In the case of TTCATCCTCGTACTTGTTCTTG, the sensor-assay potency score (higher = more potent) is -0.726.

Consider TTTGCCATGCAGATCCATCCGG, for which the sensor-assay potency score (higher = more potent) was -0.203. TTGCCAGTCACAGAAATGCTGA came in with a sensor-assay potency score (higher = more potent) of -0.931.

The sequence TTGAGCACCACAAACTCGTTCT returned a sensor-assay potency score (higher = more potent) of 0.422. Still for that read-out and setting: next, TTTGTGGAGTATGTTTGCCGAG: -0.673; TTCTCTGCAGCAGTGTGCTTGT: -0.0157; TTGACCGTAGTGGTCTTCCGCA: -0.477. On the same count and under the same terms, next, TCGCTCTCCAGAAGCTTGCGGT: -0.966. In the case of TTGCCATGCAGATCCATCCGGC, the sensor-assay potency score (higher = more potent) is -0.416. With TTGATTTCATCCTCGTACTTGT, the sensor-assay potency score (higher = more potent) came to 0.185. In turn, ATTTGTGCTGAATCCACCCTTG gave a sensor-assay potency score (higher = more potent) of 0.32. Still for that read-out and setting: the result for TTAACCTTCCCTCCCATCCTAC reads -1.2.

For the next assay, the target named is KRT85. The description is as above. The settings on record: shRNA.
On to TTCACTGAATAGCAAGACCTGT, for which the sensor-assay potency score (higher = more potent) is -0.614. Same read-out and setting: next, TTCTTTAGAACGACAAACTCAT: 0.238; AACATCGTCATACTGAGCCTTG: -0.503. Sequence TTGAAACACAGATCGAGACAAC displayed a sensor-assay potency score (higher = more potent) of -0.784. Still for that read-out and setting: next, TTCTGGTAGAACTGCCACTTGG: -1.54; TTTATTGAAACACAGATCGAGA: -0.788. Still for that read-out and setting: next, TTGCTCTCGCAGCAGCGCTGGT: -1.3; TATTTTGGAGCTAAGTAGGAGT: -0.047. For ATCTTGACTATGACCGAGGTGT, the sensor-assay potency score (higher = more potent) was -0.378. Still for that read-out and setting: next, TAGAACGACAAACTCATTCTCT: 0.106. Same read-out and setting: the result for TCCCTCTGTAGGAACATCCAGA reads -1.53; that for TTGACTATGACCGAGGTGTCTG, -0.0564.

The next assay deals with KRT86. The assay is described as above. As to conditions: shRNA.
TCCAGCTCGGCCAACTTGCAGC registered a sensor-assay potency score (higher = more potent) of -1.89. The sequence AATGTCATCGTACTGTGCCTTG displayed a sensor-assay potency score (higher = more potent) of -0.754. Same read-out and setting: next, TAGTAGTGCCCACCACCACGTT: -1.34; TTAGTTTTTCAGAAGCTCTTGA: 0.521. On the same count and under the same terms, the result for TTATTGGAAACACAGAGTGAAA reads -1.53. On the same count and under the same terms, the result for TTGATCTCGGCAATGATGCAGT reads -0.0305; that for TGACAATGTCATCGTACTGTGC, -0.56. In the case of TCGTACTGTGCCTTGATCTCGG, the sensor-assay potency score (higher = more potent) is 0.0587. Same read-out and setting: next, TTGCTGTTGCTGGGGACGCTAC: -1.52.

ACGGGTGACAATGTCATCGTAC yielded a sensor-assay potency score (higher = more potent) of -0.601.
